# Test results as given in the antibiotic and cytotoxicity screens of Wong et al. (2023).
# Among all 39,000 compounds or so, about 3,300 (8.5%) were called active. This is one part of a sample in which actives are shown more often than they occur.
# Tested on: HepG2
# Test: cytotoxicity call (relative viability < 0.9)
# Conditions: 10 µM
row,SMILES,cytotoxicity call
1,CC(C)(O)C#Cc1cccc(-c2nc(C(=O)Nc3ccc(-c4ccccc4)cc3)cc3c2[C@@H](CCO)N(S(=O)C(C)(C)C)C3)c1 (stereo not given in full),active
2,O=C(C[C@@H]1CC[C@H]2[C@@H](COC[C@@H](O)CN2C(=O)c2ccncc2)O1)NC1CCC1,inactive
3,COc1ccc(S(=O)(=O)N2C[C@@H](O)COC[C@H]3O[C@@H](CC(=O)N[C@@H]4CCN(Cc5ccccc5)C4)CC[C@@H]32)cc1,inactive
4,COc1ccc(S(=O)(=O)N[C@H]2CC[C@@H](CCNC(=O)CN3CCOCC3)O[C@@H]2CO)cc1,inactive
5,Cc1ccc(S(=O)(=O)Nc2ccc3c(c2)C(=O)N([C@H](C)CO)C[C@@H](C)[C@H](CN(C)C(=O)Nc2ccc4c(c2)OCO4)OCCCC[C@@H](C)O3)cc1,inactive
6,CO[C@@H]1[C@H](O)[C@@H](CO)O[C@H]1n1cc(C)c(N)nc1=O,inactive
7,C[C@@H]1CN([C@H](C)CO)C(=O)c2cc(NC(=O)c3ccncc3)ccc2O[C@@H]1CN(C)Cc1ccc2c(c1)OCO2,inactive
8,CN(C)C(=O)C[C@@H]1C=C[C@H](NC(=O)C2CCOCC2)[C@@H](CO)O1,inactive
9,CC[C@@H](O[Si](C#C[Si](C(C)C)(C(C)C)C(C)C)(C(C)C)C(C)C)c1cn([C@H](CO)Cc2ccccc2)nn1,inactive
10,C[C@@H]1CCCCO[C@H](CN(C)C(=O)C2CCCCC2)[C@H](C)CN([C@@H](C)CO)C(=O)c2cc(NS(=O)(=O)c3cccs3)ccc2O1,inactive
11,COc1ccc(C(=O)CCC(=O)O)c2ccccc12,active
12,C[C@@H]1CCCCO[C@@H](CN(C)C(=O)Nc2cccc3ccccc23)[C@@H](C)CN([C@@H](C)CO)C(=O)c2cc(NC(=O)Nc3ccc(C(F)(F)F)cc3)ccc2O1,inactive
13,C[C@@H]1CN([C@@H](C)CO)C(=O)c2cc(NC(=O)c3ccncc3)ccc2O[C@@H]1CN(C)Cc1ccc(Oc2ccccc2)cc1,inactive
14,O=C(CCCCCCC(=O)Nc1ccc([C@H]2O[C@@H](CSc3nc4ccccc4o3)C[C@H](c3ccccc3)O2)cc1)NO,active
15,C[C@H]1CN([C@@H](C)CO)S(=O)(=O)c2ccc(C3=CCCC3)cc2O[C@@H]1CN(C)S(=O)(=O)c1cn(C)cn1,inactive
16,C[C@H]1CN([C@@H](C)CO)C(=O)c2cc(NC(=O)Nc3ccccc3)ccc2O[C@H]1CN(C)Cc1ccc(Oc2ccccc2)cc1,inactive
17,C[C@@H]1CN([C@@H](C)CO)C(=O)Cc2cc(NC(=O)Nc3ccc(C(F)(F)F)cc3)ccc2O[C@H]1CN(C)Cc1ccc(C(=O)O)cc1,inactive
18,COc1ccc2c3c([nH]c2c1)[C@@H](CO)N(C[C@]13CCN(CC1)Cc1cc(ccc1F)F)C(=O)Nc1ccc(cc1)F,inactive
19,O=C(Oc1ccccc1C(=O)O)c1ccccc1O,inactive
20,OC[C@@H](O)[C@@H](O)CO,inactive
21,COC(=O)[C@H](Cc1ccccc1)N1CC2=C[C@@H](C3CC3)n3c(=O)n(C)c(=O)n3[C@H]2[C@@H]1[C@@H](O)CCn1cc(COc2ccccc2/C=C(C)/C=C/C(=O)NO)nn1,inactive
22,O=C1O[C@H](c2ccccc2)[C@H](c2ccccc2)N2[C@H]1[C@@H](C(=O)NC[C@@H](O)c1ccccc1)[C@]1(C(=O)Nc3ccc(C#CC4=CCCCC4)cc31)[C@H]2c1ccccc1OCCO,active

row,SMILES,cytotoxicity call
1,C[C@H]1CCCCO[C@@H](CN(C)C(=O)Nc2cccc3ccccc23)[C@@H](C)CN([C@@H](C)CO)C(=O)c2cc(NS(=O)(=O)c3cn(C)cn3)ccc2O1,active
2,C[C@H](CO)N1C[C@H](C)[C@H](CN(C)S(=O)(=O)c2ccc(Cl)cc2)OCCCC[C@H](C)Oc2ccc(NS(=O)(=O)c3ccc(Cl)cc3)cc2C1=O,active
3,C[C@@H]1CCCCO[C@H](CN(C)CC2CCCCC2)[C@H](C)CN([C@H](C)CO)C(=O)c2cc(NC(=O)Cc3ccccc3)ccc2O1,inactive
4,C[C@@H]1CN([C@H](C)CO)C(=O)c2cccc(NC(=O)Nc3ccc(C(F)(F)F)cc3)c2O[C@H]1CN(C)Cc1ccc(C(F)(F)F)cc1,active
5,C[C@@H]1CN([C@H](C)CO)C(=O)c2cc(C#Cc3ccncc3)cnc2O[C@@H]1CN(C)C(=O)c1ccccc1F,inactive
6,C[C@@H]1CCCCO[C@H](CN(C)S(=O)(=O)c2ccc(Cl)cc2)[C@H](C)CN([C@@H](C)CO)C(=O)c2cc(NC(=O)CCC(F)(F)F)ccc2O1,inactive
7,CCOC(=O)CCCCCC(=O)Nc1ccc2c(c1)C(=O)N([C@H](C)CO)C[C@@H](C)[C@@H](CN(C)S(=O)(=O)c1ccc(C)cc1)OCCCC[C@H](C)O2,inactive
8,COCC#Cc1ccc2c(c1)O[C@@H](CN(C)C(=O)c1ccccc1F)[C@H](C)CN([C@@H](C)CO)S2(=O)=O,inactive
9,CO[C@@H](CN(C)S(=O)(=O)c1ccc(Cl)cc1)[C@H](C)CN([C@@H](C)CO)S(=O)(=O)c1cccc(Cl)c1,inactive
10,NCc1ccc2occc2c1,inactive
11,COc1ccc(NC(=O)Nc2ccc3c(c2)C(=O)N([C@@H](C)CO)C[C@H](C)[C@@H](CN(C)C(=O)Nc2c(C)noc2C)OCCCC[C@H](C)O3)cc1,inactive
12,NCc1cnc(Nc2ccccc2)nc1,inactive
13,C[C@H](CO)N1C[C@H](C)[C@H](CN(C)C(=O)Nc2cccc3ccccc23)Oc2ccc(NS(=O)(=O)c3cccs3)cc2CC1=O,inactive
14,COc1ccc(CN(C)C[C@@H]2OCCCC[C@@H](C)Oc3ccc(NC(=O)Nc4ccc5c(c4)OCO5)cc3C(=O)N([C@H](C)CO)C[C@H]2C)cc1,inactive
15,C[C@H]1CN([C@@H](C)CO)C(=O)c2cc(NS(=O)(=O)c3ccccc3)ccc2O[C@@H]1CN(C)C(=O)Nc1cccc2ccccc12,inactive
16,O=C(C[C@H]1CC[C@H]2[C@@H](COC[C@H](O)CN2S(=O)(=O)c2cccc(Cl)c2)O1)NCCCN1CCOCC1,inactive
17,COc1ccc(CN(C)C[C@H]2OCCCC[C@H](C)Oc3ccc(NC(=O)Nc4ccc(OC)cc4)cc3C(=O)N([C@@H](C)CO)C[C@@H]2C)cc1,active
18,C[C@H](CO)N1C[C@H](C)[C@H](CN(C)S(=O)(=O)c2ccccc2)Oc2ncc(C#Cc3cccc(F)c3)cc2C1=O,inactive
19,Cn1nnnc1-c1ccc(N)cc1,inactive
20,C[C@@H]1CN([C@@H](C)CO)C(=O)c2cc(NC(=O)C3CCCCC3)ccc2O[C@@H](C)CCCCO[C@@H]1CN(C)Cc1ccc(Cl)c(Cl)c1,inactive
21,C[C@H](CO)N1C[C@H](C)[C@H](CN(C)Cc2ccc(C(F)(F)F)cc2)OCc2ccccc2-c2c(n(C)c3ccccc23)C1=O,inactive
22,C[C@@H]1CN([C@@H](C)CO)C(=O)c2cccc(NS(=O)(=O)c3cccs3)c2O[C@H]1CN(C)S(=O)(=O)c1ccc(F)cc1,inactive

row,SMILES,cytotoxicity call
1,C[C@@H]1CN([C@H](C)CO)C(=O)c2cc(NC(=O)Nc3ccc(C(F)(F)F)cc3)ccc2O[C@H]1CN(C)C(=O)Nc1cccc2ccccc12,active
2,COc1ccc(S(=O)(=O)N(C)C[C@H]2Oc3cc(-c4ccccc4OC)ccc3S(=O)(=O)N([C@H](C)CO)C[C@H]2C)cc1,active
3,COc1ccc(S(=O)(=O)Nc2ccc3c(c2)C(=O)N([C@@H](C)CO)C[C@H](C)[C@@H](CN(C)C(=O)Nc2cccc4ccccc24)O3)cc1,inactive
4,Cc1ccc(S(=O)(=O)Nc2ccc3c(c2)CC(=O)N([C@@H](C)CO)C[C@H](C)[C@@H](CN(C)S(C)(=O)=O)O3)cc1,inactive
5,COC1=CC(=O)CC(C)C12Oc1c(Cl)c(OC)cc(OC)c1C2=O (stereo not given),active
6,COc1ccc(S(=O)(=O)N(C)C[C@@H]2Oc3ccc(NC(=O)Cn4cnnn4)cc3CC(=O)N([C@H](C)CO)C[C@H]2C)cc1,inactive
7,CN1CCN2c3ccccc3Cc3ccccc3C2C1.Cl (stereo not given),inactive
8,COc1cc(O)cc(O)c1C(=O)c1ccccc1,active
9,Cn1ccc(C(=O)N2CCC3(CCOC[C@@H]3NS(C)(=O)=O)CC2)n1,inactive
10,C[C@H]1CN([C@@H](C)CO)C(=O)c2cc(C#Cc3ccccc3)cnc2O[C@H]1CN(C)C(=O)CCN1CCCCC1,active
11,C[C@H]1CN([C@@H](C)CO)C(=O)c2cccc(NC(=O)c3cnccn3)c2O[C@H]1CN(C)C(=O)Nc1ccc2c(c1)OCO2,inactive
12,O=C(CN1CCOCC1)N[C@H]1CC[C@@H](CCNC(=O)C2CCC2)O[C@@H]1CO,inactive
13,O=C(C[C@@H]1CC[C@H]2[C@@H](COC[C@@H](O)CN2S(=O)(=O)c2ccccc2)O1)N[C@@H]1CCN(Cc2ccccc2)C1,inactive
14,COc1ccc(S(=O)(=O)N(C)C[C@H]2Oc3ccc(NS(=O)(=O)c4ccc(C)cc4)cc3C(=O)N([C@H](C)CO)C[C@H]2C)cc1,inactive
15,COc1ccc(NC(=O)Nc2ccc3c(c2)C(=O)N([C@H](C)CO)C[C@@H](C)[C@@H](CN(C)Cc2ccccc2)OCCCC[C@@H](C)O3)cc1,inactive
16,[N-]=[N+]=NCc1ccccc1C[C@@]1(C(=O)N2CCCCC2)N=C(c2ccc(OCCCO)cc2)O[C@@H]1c1ccccc1,inactive
17,Cc1noc(C)c1S(=O)(=O)Nc1ccc2c(c1)C(=O)N([C@H](C)CO)C[C@H](C)[C@@H](CN(C)S(C)(=O)=O)OCCCC[C@@H](C)O2,inactive
18,C[C@H]1CCCCO[C@H](CN(C)Cc2ccc(Cl)c(Cl)c2)[C@@H](C)CN([C@@H](C)CO)C(=O)c2cc(NS(=O)(=O)c3ccc(F)cc3)ccc2O1,inactive
19,C[C@H](CO)N1C[C@H](C)[C@@H](CN(C)Cc2ccc(Cl)c(Cl)c2)Oc2c(NC(=O)Nc3ccc(F)cc3)cccc2C1=O,inactive
20,COc1ccc(NC(=O)N(C)C[C@H]2Oc3ncc(C#CCN(C)C)cc3C(=O)N([C@H](C)CO)C[C@H]2C)cc1,inactive
21,C[C@@H]1CCCCO[C@@H](CN(C)C(=O)Nc2cccc3ccccc23)[C@@H](C)CN([C@H](C)CO)C(=O)c2cc(NS(=O)(=O)c3ccccc3)ccc2O1,inactive
